# A selection: hits, their analogues and other compounds. The true share with any hit is near 7.3%.
# SMN2 splice up = increases expression of the SMN2 splice variant; Potency, µM (series often up to 46.1 µM), inactives show top-dose activity change, positive = activation, actives largely listed as activators; HEK293 SMN2-luciferase splicing reporter, luminescence, 30-36 h; 210,000 compounds, 2.8% hits; also: % of control where 0% means no effect; nearly all actives have a fitted effect of over 55% in size
#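 HEK293 cells carry an SMN2 minigene-luciferase reporter in which exon 7 inclusion puts luciferase in frame. Cells were seeded at 2000 cells/well, attached for 10-12 hours, then exposed to compounds for 30-36 hours at 37C before ONE-Glo luminescence.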
# Rab9 promoter act = Rab9 promoter activation. Huh7 Rab9 promoter-luciferase reporter, luminescence, 24 h. AID 485297. Potency, µM (series often up to 9.22 µM), inactives show at the highest dose activation, negative = inhibition, usual class: activators. 320,000 compounds, 2.8% hits; also: % of control where 0% means no effect; nearly all actives have a fitted effect of over 60% in size
#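 Huh7 cells stably carrying Rab9 promoter–luciferase reporter, plated 1500 cells/well, compound added after 2 h and incubated 24 h at 37 °C; luciferase luminescence then read after 10 min with detection reagent.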
# FLuc modulator = firefly luciferase modulation, counter-screen for miR-21 project; P08659; purified FLuc, Km substrates, luminescence inhibition; AID 588342; 360,000 compounds, 6.9% hits; Potency, µM (doses to about 57.5 µM), inactives show at the top dose activity change, negative = inhibition, most hits filed as inhibitors;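 also: plate controls were vehicle for no effect and reference inhibitor for full effect; nearly all actives have a fitted effect of over 55% in size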
# Target sequence (P08659 whole entry, looked up): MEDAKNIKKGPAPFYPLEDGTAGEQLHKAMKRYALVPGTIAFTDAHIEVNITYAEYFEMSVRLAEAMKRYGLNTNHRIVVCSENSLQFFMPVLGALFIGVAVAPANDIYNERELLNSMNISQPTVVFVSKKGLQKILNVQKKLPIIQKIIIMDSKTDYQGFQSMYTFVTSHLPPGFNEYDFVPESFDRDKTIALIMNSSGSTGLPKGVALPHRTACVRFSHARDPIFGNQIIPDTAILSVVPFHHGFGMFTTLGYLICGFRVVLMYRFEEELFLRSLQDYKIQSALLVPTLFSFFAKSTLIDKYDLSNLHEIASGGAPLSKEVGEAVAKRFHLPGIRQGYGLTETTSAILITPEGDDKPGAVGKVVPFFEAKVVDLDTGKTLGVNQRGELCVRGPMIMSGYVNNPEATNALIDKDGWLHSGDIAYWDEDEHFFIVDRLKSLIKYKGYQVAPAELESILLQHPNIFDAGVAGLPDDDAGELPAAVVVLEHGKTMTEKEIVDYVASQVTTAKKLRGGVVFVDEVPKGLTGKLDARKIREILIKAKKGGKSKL
#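 Biochemical qHTS of compounds, final roughly 60 µM downward over six points, against 10 nM purified firefly luciferase using Km concentrations of substrates (10 uM D-luciferin, 10 uM ATP) in Tris acetate pH 7.5 buffer; luminescence output.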
# ELG1 genotox = genotoxicity induction in ELG1-luciferase HEK293T cells. HEK293T ELG1-luciferase reporter, luminescence, 16 h. Potency, µM (doses to about 46 µM), inactives show at the top dose activity change, positive = activation, hits mostly activators. 330,000 compounds, 1.3% hits; also: % of control where 0% means no effect; nearly all actives have a fitted effect of over 60% in size
#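 Genotoxic stress is detected as increased luminescence from luciferase-tagged ELG1 in HEK293T cells, measured with ONE-Glo after a 16 hr treatment at 37 °C.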
# NPC1 promoter act = activators of NPC1 promoter | Huh7 NPC1 promoter luciferase reporter, 24 h | Potency, µM (series often up to 9.22 µM), for inactives: top-dose activation, usual class: activators | 320,000 compounds, 2.4% hits; also: % of control where 0% means no effect; nearly all actives have a fitted effect of over 60% in size
#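 Cells: Huh7 expressing luciferase under the NPC1 promoter, 1500/well. Seeded 2 h, compound added, incubated 24 h at 37 °C. Luciferase reagent, 10 min ambient, then luminescence.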
# Luc counter = blocks Kinase-Glo luciferase, a counter-screen artifact; Q27757; Kinase-Glo luciferase, ATP luminescence, 8 min; Potency, µM (top dose mostly 38.3 µM), for the others: top-dose activity change, negative = inhibition, most hits filed as inhibitors; 200,000 compounds, 0.28% hits; AID 1379; also: % is scaled to controls: 0 for no effect and ±100 for the full control effect; nearly all actives have a fitted effect of over 60% in size
#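 Light output from Kinase-Glo luciferase with luciferin and 10 uM ATP in 50 mM imidazole pH 7.2, KCl, MgCl2, Tween 20, BSA; compound pin-delivered, 8-min ambient incubation, then luminescence read.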
# Active calls of the source: *; ? = inconclusive; nt = not tested or not shown; [ ] = another dose, or the depositor's remark. Calls follow the shape of the dose curve; as a rule, active = well fitted curve in the direction sought with a large enough effect; inconclusive = small, poorly fitted or top-dose-only effect, or another doubt; inactive = no such curve, though single readings can be large; an effect the other way counts as inactive or inconclusive. Potency is read from the fitted curve at half-maximal effect.
SMILES,SMN2 splice up,Rab9 promoter act,FLuc modulator,ELG1 genotox,NPC1 promoter act,Luc counter
O=C(NCc1ccccc1)C(=O)NCC(c1ccc2c(c1)OCO2)N1CCOCC1 (stereo not drawn),nt,nt,0.6%,nt,nt,nt
COc1ccc(S(=O)(=O)N(C)C)cc1NC(=O)c1ccc2c(c1)OCCO2,nt,-6.2%,-2.3%,0.8%,-0.4%,nt
CCCCCn1c(=O)[nH]c2cc(C(=O)N3CCN(c4cc(Cl)ccc4C)CC3)ccc2c1=O,0.6%,nt,1.8%,nt,nt,nt
c1ccc(-c2nc(NCc3ccco3)c3ccccc3n2)nc1,-9.8%,2.6%,-1.8%,-9.5%,-0.5%,-1.8%
CC(=O)c1cccc(NC(=O)c2ccc(OC3CSC3)cc2)c1,-41.7%,28.9%,?,-10.8%,22.0%,-7.2%
O=C(COc1ccccc1)Nc1cccc(-c2ccc(N3CCOCC3)nn2)c1,nt,1.26µM*,1.9µM*,2.31µM*,1.78µM*,nt
CCOc1ccccc1NC(=O)Nc1nnc(N2CCCCCC2)s1,nt,nt,15.1µM*,nt,nt,nt
O=C(Nc1ccon1)c1ccc(OC2CCCC2)cc1,17.8µM*,2µM*,3.01µM*,?,2.51µM*,-7.8%
Cc1cc(NC(=O)c2ccc3c(c2)OCCO3)no1,3.55µM*,0.447µM*,1.2µM*,0.651µM*,?,-13.9%
O=C(O)CCCCCN1C(=O)/C(=C\c2ccc(-c3ccc(Cl)cc3)o2)SC1=S,nt,-4.2%,?,3.7%,-2.5%,nt
CCN1C(=O)/C(=C/c2cnn(CC)c2C)SC1=S,-4.4%,1.0%,?,?,0.7%,-3.6%
O=C(C#Cc1ccccc1)c1ccco1,nt,-44.9%,15.1µM*,-57.6%,-41.5%,nt
COc1ccc(C(=O)Nc2ccc3nc(N4CCN(C)CC4)cc(C)c3c2)c(OC)c1,nt,-0.3%,16.9µM*,7.3%,0.1%,nt
CCOC(=O)C1CSC(Cc2ccc(OCc3ccc([N+](=O)[O-])cc3)cc2)N1 (stereo not drawn),12.6µM*,nt,nt,nt,nt,-4.2%
COc1cc([C@H]2c3cc4c(cc3[C@@H](O[C@H]3O[C@H]5CO[C@@H](C)O[C@H]5[C@@H](O)[C@@H]3O)[C@@H]3COC(=O)[C@H]23)OCO4)cc(OC)c1O,-83.2%[20.6 µM],nt,nt,nt,nt,0.9%[17.1 µM]
Cc1ccccc1Cn1ccc(NC(=O)c2cc3ncc(Br)cn3n2)n1,1.8%,-2.2%,10.7µM*,-0.4%,-1.5%,-0.5%
CCc1nn2c(=O)cc(COC(=O)c3ccccc3NC(=O)C3CCCCC3)nc2s1,nt,nt,-2.2%,nt,nt,nt
CC1(C)CC(=O)C(C(C2=C(O)CC(C)(C)CC2=O)c2cccs2)C(=O)C1 (stereo not drawn),nt,-1.2%,16.9µM*,3.0%,-4.4%,nt
O=C(CSCc1cc(=O)[nH][nH]1)Nc1ccc(F)cc1,nt,-4.8%,-5.1%,0.6%,-1.8%,nt
Cc1cc(C(=O)COC(=O)c2ccc(F)cc2F)c(C)n1C1CC1,nt,2.82µM*,0.379µM*,?,2.51µM*,nt
Cc1nc2ccn(Cc3ccco3)c(=O)c2cc1C(=O)Nc1ccc(F)cc1,nt,nt,-1.5%,nt,nt,nt
COc1ccc(-n2c(-c3ccc(C)cc3)cc3c2CC(C)(C)CC3=O)c(OC)c1,-20.0%,nt,2.3%,nt,nt,nt
O=C(Nc1cccc(NC(=O)c2cccs2)c1)c1ccc(F)cc1,nt,-4.3%[1.84 µM],21.3µM*,-5.4%,0.2%,nt
COc1ccccc1OCCNC(=O)c1ccc2c(c1)CCC2,nt,?,15.1µM*,13µM*,?,nt
COc1ccc(CNC(=O)c2ccc(Cn3c(=O)c4cccn4c4cccnc43)cc2)cc1OC,nt,nt,-10.7%,nt,nt,nt
SMILES,SMN2 splice up,Rab9 promoter act,FLuc modulator,ELG1 genotox,NPC1 promoter act,Luc counter
C=C(C)CNCCN,2.3%[9.22 µM],nt,nt,nt,nt,0.5%[7.66 µM]
Clc1cc(Cl)c2nc(N3CCOCC3)sc2c1,?,?,16.9µM*,?,26.0%,-1.2%
c1ccc(-c2cn3c(n2)-c2ccccc2C3)cc1,0.501µM*,0.562µM*,0.426µM*,?,3.16µM*,7.08µM*
Oc1cccc(/C=N/NC(=S)Nc2cccnc2)c1O,-82.4%,-1.5%,?,?,-0.5%,-2.6%
CC(C)(C)c1ccc(OC(=O)c2ccccc2)cc1,nt,-3.2%,2.39µM*,9.1%,-12.5%,nt
CC(=O)N(Cc1cccnc1)c1cccc(-c2nc3ccccc3s2)c1,nt,-16.6%,-15.4%,2.3%,3.5%,-2.0%
COC(=O)c1sc(NC(=O)c2ccc(Cn3cc(Cl)cn3)o2)c(C#N)c1C,-14.1%,-0.7%,21.3µM*,-14.3%,0.6%,0.5%
COc1ccccc1CNC(=O)c1ccc(Cn2c(SCc3ccccc3)nc3cccnc32)cc1,nt,nt,4.78µM*,nt,nt,nt
Cc1ccc(C)c(Cn2c(=O)n(Cc3ccccc3)c(=O)c3c(C)c(C)sc32)c1,-0.5%,nt,5.8%,nt,nt,nt
CN(C)CCN(C(=O)c1ccc2c(c1)CCCC2)c1nc2c(F)cccc2s1,nt,6.1%,10.7µM*,?,2.1%,nt
COCCN=C1Sc2nc3ccc(C)cc3cc2CN1Cc1ccco1,20.3%,22.4%,10.7µM*,12.0%,16.1%,-1.6%
NCCC[C@@H](CC(=O)N[C@@H]1CCNC[C@H]1C(=O)N[C@H](CC(=O)N[C@@H](CCC(=O)O)CC(=O)O)Cc1ccccc1)NC(=O)C[C@H](Cc1c[nH]c2ccccc12)NC(=O)[C@@H]1CNCC[C@H]1N,-7.5%,nt,nt,nt,nt,-2.2%
CCc1ccc(C2CC(=O)Nc3c2c(=O)n(C)c2ncnn32)cc1 (stereo not drawn),-14.3%,nt,-7.3%,nt,nt,nt
COc1cc(NC(=O)c2nn(C)c3c2COc2ccccc2-3)cc(OC)c1OC,nt,nt,-0.1%,nt,nt,nt
COc1cccc(NC(=O)c2cccs2)c1,12.6µM*,?,16.9µM*,16.4µM*,?,-4.4%
CCCCn1c(C2CC(=O)N(c3ccc(OCC)cc3)C2)nc2ccccc21 (stereo not drawn),5.7%,nt,-2.3%,nt,nt,nt
CNC(=O)c1ccc(Nc2nnc(C)c3ccccc23)cc1,-8.5%,-1.6%,-2.3%,3.2%,0.3%,2.9%
Nc1ccc(-c2nc3ccccc3o2)cc1,nt,?,6.75µM*,?,?,nt
CC1=NN(c2ccccc2)C(=O)/C1=C\c1c(C)[nH]n(-c2ccccc2)c1=O,-21.7%,-0.4%,?,-2.9%,3.4%,-1.7%
CC(C)c1ccc(CNc2ccc(N3CCOCC3)cc2)cc1,-57.9%,3.1%,?,?,11.0%,1.1%
CCN(C(=O)CN1C(=O)COc2ccc(S(=O)(=O)N3CCOCC3)cc21)c1cccc(C)c1,nt,nt,1.6%,nt,nt,nt
O=C(Oc1ccccc1)C1O[C@@H]1c1ccccc1 (stereo partly drawn),-3.5%,nt,nt,nt,nt,-0.5%
Cc1ccccc1Nc1nc(N)nc(COC(=O)c2ccccc2)n1,?,2.24µM*,15.1µM*,?,?,-1.7%
OC1(C(O)(c2ccc(-c3ccccc3)cc2)c2ccc(-c3ccccc3)cc2)CCCCC1,4.0%[9.22 µM],nt,nt,nt,nt,-5.4%[7.66 µM]
